High-throughput results from PubChem BioAssay.
Autofluor counter – compound fluorescence in toxin protease inhibitor counterscreen. compound autofluorescence counterscreen, microsphere flow cytometry; active compounds read high. fluorescence intensity (test concentration not listed). 360,000 compounds, 3.1% hits. AID 624483; in the data active = fluorescence intensity above about 16000; inconclusive = no clear call, values can overlap the other calls
BoNT A protease – blocks Botulinum neurotoxin A light chain protease. multiplex microsphere protease substrate cleavage, flow cytometry. inhibition, % at 10 µM. 360,000 compounds, 0.17% hits; note: plate controls were buffer without enzyme for full effect and enzyme alone for no effect
MazF activator – MazEF (E. coli) toxin RNase activation; P0AE70; FAM/BHQ RNA-DNA oligo cleavage fluorescence, 5 h; activation, % at 20 µM; 350,000 compounds, 0.32% hits; AID 504720; in the data active = activation above about 50%
Target sequence (P0AE70 whole entry, looked up): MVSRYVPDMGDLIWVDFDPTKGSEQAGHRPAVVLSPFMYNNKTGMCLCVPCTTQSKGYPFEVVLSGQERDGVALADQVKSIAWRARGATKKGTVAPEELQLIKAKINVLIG
Anthrax LF inh2 – anthrax lethal factor protease inhibition | multiplex microsphere protease cleavage assay, LF | inhibition, % at 10 µM | P15917 | 360,000 compounds, 0.12% hits | AID 588501; note: plate controls were buffer without enzyme for full effect and enzyme alone for no effect
PfHsp40 rescue – compounds rescuing yeast from Plasmodium falciparum HSP40 toxicity; 340,000 compounds, 0.68% hits; growth rescue, % at 12.5 µM; S. cerevisiae expressing PfHsp40, growth rescue, ATP luminescence; in the data active = growth rescue above about 28%, passing the limit was not always enough; inconclusive = no clear call, values can overlap the other calls;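 note: yeast W303a lacking pdr1 and pdr3 grown in galactose medium; growth measured after three days at 30 °C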
BoNT F protease – blocks Botulinum neurotoxin F light chain protease. Multiplex microsphere protease cleavage assay, flow cytometry. 360,000 compounds, 0.22% hits. inhibition, % at 10 µM; in the data active = inhibition above about 35%, passing the limit was not always enough; inconclusive = no clear call, values can overlap the other calls; note: plate controls were buffer without enzyme for full effect and enzyme alone for no effect
Active calls of the source: *; ? = inconclusive; nt = no result shown; + = active, no number. Most compounds without a hit are left out; they make up all but 4.3% or so of the library. Cut-off read from the data, not from the text of the source, unless noted: active = inhibition above about 30%; inconclusive = no clear call, values can overlap the other calls; inactive = below that.

SMILES | Autofluor counter | BoNT A protease | MazF activator | Anthrax LF inh2 | PfHsp40 rescue | BoNT F protease
COc1cc(NC(=O)CSc2nc3ccccc3c(=O)n2C)ccc1NC(=O)c1ccco1 | 17911* | 12 | 5 | -12 | 0 | 17
COc1ccc2c(C=O)cn(C)c2c1 | 4116 | 0 | 5 | -2 | ? | -4
O=C(NCc1ccco1)c1cc(-c2cccs2)nc2ccccc12 | 2339 | -1 | + | 0 | 0 | -2
COc1ccc(NCc2nnc(SCC(=O)Nc3cc(C)cc(C)c3)o2)cc1 | 21267* | ? | -2 | -3 | -1 | -2
O=C(NCc1ccc(F)cc1)c1cc(S(=O)(=O)N2CCOCC2)ccc1F | 21187* | ? | 7 | 0 | -1 | 7
Cc1c(NC(=O)CSc2nnnn2-c2ccc(F)cc2)c(=O)n(-c2ccccc2)n1C | 4399 | 0 | 8 | -2 | 1 | -1
Cn1nc(N)c2c1N=P(N1CCOCC1)(N1CCOCC1)N=C2c1ccccc1 | 7681 | 0 | -4 | 5 | 0 | -5
O=C(Nc1cccnc1)c1cc(-c2cccnc2)nc2ccc(Br)cc12 | 21271* | 4 | 0 | 2 | 0 | 2
O=C(OCCN1CCN(c2ncc(C(F)(F)F)cc2Cl)CC1)c1ccc(Cl)cc1 | 2795 | 0 | -14 | -1 | 2 | -5
Cc1cc(C)n(-c2nc3c(c(=O)[nH]c(=O)n3C)n2Cc2cccc(Br)c2)n1 | 4282 | 0 | -6 | 0 | 0 | -1
Cc1c([N+](=O)[O-])cc(C(=O)Oc2ccc(Br)cc2C(=S)N2CCCCC2)cc1[N+](=O)[O-] | 22033* | ? | 1 | -3 | 0 | 1
Cc1cc(N/N=C/c2ccncc2)c([N+](=O)[O-])cc1[N+](=O)[O-] | 3394 | ? | 6 | -6 | -1 | ?
CCOC(=O)N1CCN(C(=O)c2ccc(N(Cc3ccc(Cl)cc3)S(C)(=O)=O)cc2)CC1 | 3652 | 0 | 11 | 0 | -1 | -9
COC(=O)N/N=C\c1ccc(-c2cc(Cl)c(Cl)cc2Cl)o1 | 10447 | 1 | 55* | -2 | -1 | 8
CN(C)S(=O)(=O)Nc1ccc(C(=O)O)cc1 | 21783* | 2 | 2 | -1 | 1 | 3
O=C(CN1CCN(S(=O)(=O)c2ccccc2)CC1)Nc1ccc(Cl)cn1 | 3805 | -1 | 0 | -1 | 0 | ?
Cc1c(N=Cc2c(O)n(C)c(=O)c3ccccc23)c(=O)n(-c2ccccc2)n1C | 7445 | 0 | 300* | 1 | 0 | 10
Cc1nc2c(C(=O)NCCC3=CCCCC3)c[nH]n2c(=O)c1Cl | 23190* | 2 | 1 | -1 | -1 | 2
CCN(CC(=O)Nc1ccccc1C(F)(F)F)C(=O)CCc1c(C)[nH]c(=O)c(C#N)c1C | 4578 | 0 | -7 | 1 | -2 | -3
Cc1cc(C)c(OCC(=O)Nc2nnc(C3CC3)s2)c(C)c1 | ? | 6 | 2 | 2 | 0 | 5
COC(=O)c1ccc(NC(=O)CCN2C(=O)C3CC=CCC3C2=O)cc1 (stereo not drawn) | 3861 | 0 | -20 | 3 | 1 | -5
CC1(C)CC2(CCO1)C(Nc1ccccc1)=NC(=S)N2CC(N)=O (stereo not drawn) | 4236 | 0 | -5 | 2 | 10 | -6
CCCCCCCCn1c(N2CCN(c3cccc(Cl)c3)CC2)nc2c1c(=O)[nH]c(=O)n2C | 9367 | 0 | -2 | 5 | -2 | 0
CC1(C(=O)NC2CCCCCCC2)CCC(=O)N1Cc1cccs1 (stereo not drawn) | 16346* | 0 | -1 | -2 | -1 | 2
COc1cccc(N2CCN(c3nc(C)c(C)c(=O)[nH]3)CC2)c1 | 3224 | 2 | 1 | 0 | 1 | -3
SMILES | Autofluor counter | BoNT A protease | MazF activator | Anthrax LF inh2 | PfHsp40 rescue | BoNT F protease
Cc1cc(C(=O)N/N=C/c2cccc([N+](=O)[O-])c2)c2ccccc2n1 | 2002 | -1 | 6 | -2 | 34* | -11
Cc1cccc(OCC(=O)NCC(=O)N/N=C/c2cc(Br)cc(Br)c2O)c1 | 5425 | 1 | 12 | 0 | 0 | 3
O=C1NC(=O)[C@]2(Cc3ccccc3N3CCN(c4ccccc4)CC32)C(=O)N1Cc1ccccc1 (stereo partly drawn) | 4621 | 2 | 3 | 1 | -1 | 6
CCN(CC)c1ccc(NC(=O)Cn2nnc(-c3cccc(OC)c3OC)n2)c(C)c1 | 20991* | -1 | 1 | -1 | 2 | 1
CCCCN(C)C(=O)c1oc2ccc(S(=O)(=O)N3CCCCCC3)cc2c1C | 23104* | -1 | 0 | -10 | 3 | -2
Cc1cc(/C=C2/SC(=S)N(c3cccc(C(F)(F)F)c3)C2=O)c(C)n1-c1cccnc1 | 11089 | 53* | -9 | 46* | 0 | 84*
O=C(Cn1nnc(-c2ccc(Cl)cc2)n1)NC(=O)NC1CCCC1 | 4171 | 0 | 2 | -3 | nt | -7
COc1ccc(N(CC(=O)Nc2cccc(C)c2C)S(=O)(=O)c2c(C)[nH]c(=O)[nH]c2=O)cc1 | 4166 | 0 | 1 | -5 | 0 | -2
COc1cccc(CN(C)C(=O)CCNC(=O)c2ccco2)c1 | 4067 | 0 | 0 | 0 | 0 | -9
COCCn1c(Cc2ccccc2)nnc1SC(C)C(=O)NC1CC1 (stereo not drawn) | 2888 | 0 | 1 | 5 | 0 | -7
COc1ccc(C2=NO[C@@H]3C(=O)N(c4ccc5c(c4)OCCO5)C(=O)[C@H]23)cc1OC | ? | 1 | 9 | -10 | 1 | 3
COc1ccccc1/C=C/C(=O)c1ccc(Cl)cc1 | 24068* | -2 | 0 | -2 | -2 | -2
Cc1ccc(-c2nc3ccc(Cl)cc3n2OC(C)C(=O)O)cc1 (stereo not drawn) | 2478 | -1 | -2 | -1 | 1 | -3
O=C(c1ccccc1)C1CCN(C(=O)c2c(F)cccc2F)CC1 | 3809 | 1 | 7 | 25 | 8 | 18
CCOC(=O)CC1=C(C(=O)OCC)C2(C(=O)Nc3ccccc32)C(C#N)=C(N)O1 (stereo not drawn) | 4337 | -1 | -2 | -1 | 1 | 1
Cc1ccc(N2C(=O)CS(=O)(=O)CC2=O)cc1 | 4517 | 1 | 6 | 1 | 0 | -1
COc1cc(S(=O)(=O)NC2CCCC2)ccc1F | 16811* | -1 | 5 | 0 | -1 | -2
COCCn1c(=NC(=O)c2cc(-c3cccs3)nc3ccccc23)sc2cc(S(N)(=O)=O)ccc21 | 2383 | 34* | -17 | 12 | 1 | 2
COCCNC(=O)C1(C)CCCN(C(=O)c2ccc(F)cc2Cl)C1 (stereo not drawn) | 3975 | 0 | nt | -4 | nt | 4
